PubChem BioAssay AID1159580 (chemical genetic matrix, 2015)
Hit rate of the full screen: of about 5,500 compounds, about 2,000 (36%) were called active. Inconclusive results (about 18%) are left out. Cut-off read from the data, not from the text of the source: active = normalized growth mostly below about 0.91 (no sharp cut-off); inconclusive = no clear call, values can overlap the other calls; inactive = mostly above about 0.92. This is one part of the list.

Assay: chemical genetic growth profiling, strain panel (AID 1159580);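 note: tested at 20 µM; growth read once vehicle control cultures reached saturation at 30 °C; 1 = growth at the plate median or of vehicle wells; lower values mean less growth of the strain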
Conditions: S. cerevisiae deletion strains, growth OD
[1] = locus YAL013W, strain DEP1, hits give low values
[2] = locus YBR229C, strain ROT2, hits give low values
[3] = locus YCL061C, strain MRC1, hits give low values
[4] = locus YDL101C, strain DUN1, hits give low values
[5] = locus YDR150W, strain NUM1, hits give low values
[6] = locus YEL061C, strain CIN8, hits give low values
[7] = locus YGR078C, strain PAC10, hits give low values
[8] = locus YHR030C, strain SLT2, hits give low values
[9] = locus YHR087W, strain rtc3, hits give low values
[10] = locus YJL187C, strain SWE1, hits give low values
[11] = locus YJR043C, strain POL32, hits give low values
[12] = locus YJR075W, strain HOC1, hits give low values
[13] = locus YLR039C, strain RIC1, hits give low values
[14] = locus YLR058C, strain SHM2 (second series), hits give low values
[15] = locus YLR085C, strain ARP6, hits give low values
[16] = locus YLR262C, strain YPT6, hits give low values
[17] = locus YML094W, strain GIM5, hits give low values
[18] = locus YMR219W, strain ESC1, hits give low values
[19] = locus YMR263W, strain SAP30, hits give low values
[20] = locus YNL153C, strain GIM3, hits give low values
[21] = locus YNL298W, strain CLA4 (second series), hits give low values
[22] = locus YNL322C, strain KRE1, hits give low values
[23] = locus YNR030W, strain Alg12, hits give low values
[24] = locus YOL006C, strain TOP1, hits give low values
[25] = locus YPL055C, strain LGE1, hits give low values
[26] = locus YPL241C, strain CIN2, hits give low values
[27] = locus YPR135W, strain CTF4, hits give low values

Measured: normalized growth

O=C(O)c1cnn(-c2ccccc2)c1C(F)(F)F
inactive: [1] 1.01 | [2] 0.988 | [3] 0.995 | [4] 0.998 | [5] 1.02 | [6] 0.996 | [7] 0.99 | [8] 1.01 | [9] 0.98 | [10] 0.993 | [11] 0.992 | [12] 1.02 | [13] 1.03 | [14] 1.01 | [15] 1.05 | [16] 0.955 | [17] 1.02 | [18] 1 | [19] 0.989 | locus YMR307W, strain GAS1, hits give low values 0.979 | locus YNL128W, strain TEP1, hits give low values 1.01 | [20] 0.984 | [21] 1.01 | [22] 0.999 | [23] 1.01 | [24] 1.04 | [25] 1.04 | [26] 1.01 | [27] 1

N#Cc1cnn(-c2ccccc2)c1-n1cccc1
inactive: [1] 0.976 | [2] 0.988 | [3] 0.959 | [4] 1.01 | locus YDL134C, strain PPH21, hits give low values 0.999 | [5] 0.873 | [6] 1.02 | [7] 0.974 | [9] 1.02 | [10] 0.976 | [11] 0.978 | [12] 0.988 | locus YKL190W, strain CNB1, hits give low values 0.985 | [13] 0.859 | [14] 0.974 | [15] 0.933 | [16] 0.883 | [17] 0.984 | [18] 0.981 | [19] 0.964 | [20] 0.994 | [21] 0.967 | [22] 0.989 | [23] 0.956 | [24] 0.938 | [25] 0.969 | [26] 0.953 | [27] 0.82
active: [8] 0.626
